ssDAF12 agonist: S. stercoralis DAF-12 nuclear receptor activators, primary screen, cell-based, luminescence, HEK293, GRIP1 co-expression, lit1-tk-luc; HEK293 ssDAF-12/GRIP1 lit1-tk-luc reporter; % of 3 µM dafachronic acid response; activation, % at 6.8 µM; actives 1% (n = 370,000); AID 652126, 2013;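 active means activation above the mean over all tested compounds plus 3 SD, cut at about 0.9% in these data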;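 further: 0% = DMSO-only wells and 100% = 3 µM delta7-dafachronic acid wells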
hgDAF-12 ag: H. glycines DAF-12 receptor agonists, primary screen, cell-based, luminescence, HEK293, GAL4 fusion, UAS-luciferase; activation, % at 6.8 µM; actives 1.8% (n = 370,000); HEK293 GAL4-hgDAF12 UAS-luciferase reporter, agonist luminescence; normalized to butyrate control; AID 687014, 2013;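 active means activation above a cutoff set at the mean of all screened compounds plus 3 SD, cut at about 10% in these data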;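 further: 0% = DMSO wells and 100% = sodium butyrate wells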
DAX1 StAR inh: DAX1 (NR0B1) inhibitors on StAR promoter, primary screen, cell-based, luminescence, SF-1 (NR5A1), full-length DAX-1; HEK293T StAR-luciferase reporter, SF-1/DAX-1 repression relief; inhibition, % at 6.8 µM; actives 1.1% (n = 370,000);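 active means inhibition above the mean over all tested compounds plus 3 SD, cut at about 3.6% in these data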;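 further: 0% = DAX-1 cells with DMSO and 100% = cells lacking DAX-1 with DMSO; higher inhibition means more luminescence from relief of DAX-1 repression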
esBAF inh: Bmi1 luciferase reporter increase in mESCs, primary screen, esBAF inhibitor project, mouse ES cells, Bmi1 luciferase knock-in, single point; reporter increase, % at 12.5 µM; AID 602393, 2012; 24 h; 100% = twice the neutral-well signal; actives 2% (n = 350,000); in the data active means activation above about 40%;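 further: 0% = median of the plate's neutral control wells and 100% = double that signal; a rise in the Bmi1 reporter signal indicates esBAF inhibition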
hcDAF12 agonist: H. contortus DAF-12 nuclear receptor activators, primary screen, cell-based, luminescence, HEK293, lit1-tk-luc reporter; HEK293 hcDAF-12 lit1-tk-luc reporter; 0% DMSO, 100% Δ7-dafachronic acid; activation, % at 6.8 µM; actives 1.4% (n = 370,000); AID 652067, 2013;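 active means activation above the mean of all tested compounds plus 3 SD, cut at about 5.5% in these data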;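 further: 100% = response to 3 µM Δ7-dafachronic acid high control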
Wnt act: Wnt/beta-catenin pathway activators, primary screen, cell-based, plate reader, single point; Wnt/beta-catenin reporter cell assay, activator; activation, % at 9.35 µM; actives 1.2% (n = 300,000); AID 743398, 2014; in the data active means activation above about 30%, passing the limit was not always enough;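 further: 0% = neutral control wells and 100% = positive control wells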
LXR ag: LXR agonists, Gal4 luciferase reporter, confirmation, counter-screen for hcDAF-12 agonist project, cell-based, luminescence, HEK293, H. contortus campaign | 3,400 tested, under 10 active | activation, % at 6.8 µM | AID 743027, 2013 | HEK293 Gal4-LXR tk-luc reporter, 24 h; normalized: DMSO 0%, positive control 100% | shares compounds with hcDAF12 agonist;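 active means mean percent activation of the reporter above a cutoff set as the average over tested compounds plus their standard deviation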
Target sequence (P55055 whole entry, looked up, the tested form may be a part): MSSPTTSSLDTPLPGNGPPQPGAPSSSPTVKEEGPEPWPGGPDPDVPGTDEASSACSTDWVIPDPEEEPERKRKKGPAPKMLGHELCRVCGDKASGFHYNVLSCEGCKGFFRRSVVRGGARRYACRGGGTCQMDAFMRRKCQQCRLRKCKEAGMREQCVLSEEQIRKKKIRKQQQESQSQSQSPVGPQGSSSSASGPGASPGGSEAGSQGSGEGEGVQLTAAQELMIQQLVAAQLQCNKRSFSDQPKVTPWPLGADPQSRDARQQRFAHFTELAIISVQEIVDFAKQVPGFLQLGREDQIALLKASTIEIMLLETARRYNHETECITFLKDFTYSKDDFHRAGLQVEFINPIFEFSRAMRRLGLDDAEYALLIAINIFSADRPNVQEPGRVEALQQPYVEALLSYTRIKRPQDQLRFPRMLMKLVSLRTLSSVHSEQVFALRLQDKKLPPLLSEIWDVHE
hcDAF12 ag: H. contortus DAF-12 receptor agonists, confirmation, cell-based, luminescence, HEK293, lit1-tk-luc, triplicate | HEK293 hcDAF-12 lit1-tk-luc reporter; % of Δ7-dafachronic acid response | actives 61% (n = 3,400) | AID 743032, 2013 | activation, % at 6.8 µM | shares compounds with hcDAF12 agonist;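 active means mean activation across triplicate tests above the threshold derived from the earlier primary screen, cut at about 5.5% in these data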;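 further: 0% = DMSO only wells and 100% = 3 µM Δ7-dafachronic acid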
* marks the source's active call; other numbers are inactive results; u = inconclusive; x = no result shown. An excerpt weighted towards active compounds, which were near 4.2% of everything screened.

SMILES	ssDAF12 agonist	hgDAF-12 ag	DAX1 StAR inh	esBAF inh	hcDAF12 agonist	Wnt act	LXR ag	hcDAF12 ag
COc1ccccc1-c1ccc([C@H]2[C@@H](CO)N3CCCCN(Cc4ccncc4)C[C@H]23)cc1	x	x	x	-6	x	x	x	x
CCc1nnc(NC(=O)c2ccc(S(C)(=O)=O)cc2)s1	-1	4	1	29	1	16	x	x
Cc1ccc(NC(=O)c2nnn(-c3cccc(C(F)(F)F)c3)c2N)cc1	-2	1	1	x	-2	-2	x	x
CC(C)n1nnnc1C1c2ccccc2C(=O)N1Cc1ccc(F)cc1 (stereo unspecified)	0	-4	-1	x	0	-3	x	x
Cc1nn(-c2ccccc2)c2c1C1(C(=O)N(C)c3ccccc31)N(c1ccccc1)C(=O)N2 (stereo unspecified)	0	3	2	1	6.6*	x	0	4
CCCNC(=O)C[C@@H]1CC[C@H]2[C@@H](COC[C@H](O)CN2C(=O)Nc2cccc(Cl)c2)O1	x	x	x	3	x	x	x	x
O=C(Nc1ccc2ccccc2c1)NC1CCCCN(Cc2ccc(Cl)cc2)C1=O (stereo unspecified)	2.9*	6	-1	x	9.2*	x	0	0
CC(C)NC(=O)N(C)C[C@H]1Oc2ncc(C#CC3CC3)cc2C(=O)N([C@@H](C)CO)C[C@@H]1C	x	x	x	-9	x	x	x	x
Clc1nnc(N/N=C/c2ccccc2)c2ccccc12	1.2*	7	1	39	7.3*	x	1	11*
CCOC(=O)c1nc2ccccc2s1	1.4*	5	2	33	8.8*	x	0	9.3*
Cc1ccc([N+](=O)[O-])c2c1C(N1CCCCC1)C(C)(C)O2 (stereo unspecified)	-1	-1	0	x	-3	-3	x	x
COc1ccccc1NC(=O)/C=C\C(=O)O	0	0	0	x	7.3*	-4	0	0
COC(=O)C[C@H]1CC[C@H]2[C@H](COc3ccc(NC(=O)c4cccc(F)c4)cc3C(=O)N2C)O1	x	x	x	-1	x	x	x	x
Nc1ccc(C#Cc2ccccc2)cc1	-2	-1	-1	11	-2	x	x	x
CO[C@H]1CC[C@H]2CCOc3c(C#N)cccc3C(=O)N(C)[C@H](C)C(=O)N(C)C[C@@H]1O2	x	x	x	-9	x	x	x	x
Cc1nnc(SCc2nc3ccccc3s2)n1N	1.0*	8	4.1*	x	9.5*	8	1	12*
COc1ccc2c(c1)CCC/C2=N/OC(=O)c1ccccc1OC	-1	3	0	x	-1	0	x	x
c1ccc(-c2ccc(-c3ccccn3)nn2)nc1	-1	7	3	x	6.9*	x	1	8.7*
CCn1c(/C=C/c2c[nH]c3ccccc23)nc2ccccc2c1=O	1.4*	12*	3	x	8.6*	9	1	7.8*
CCc1cc(C(=O)Cc2ccc(F)cc2)c(O)cc1O	-2	-4	-1	-3	-5	2	x	x
COc1ccc2nc(N=Nc3ccc(O)c4ccccc34)sc2c1	1	2	0	x	12*	-4	0	2
C[C@@H]1CN([C@@H](C)CO)C(=O)Cc2cc(NC(=O)Nc3ccc(F)cc3)ccc2O[C@H]1CN(C)Cc1ccccc1	x	x	x	-2	x	x	x	x
CCOc1ccc(NC(=O)c2nn(C)cc2Br)cc1	0	7	2	34	1	x	x	x
O=C(Nc1nc(-c2cccs2)c(-c2cccs2)s1)C1CCCC1	-1	5	0	x	8.1*	-1	0	1
Cc1ccccc1NCc1nc2ccccc2n1C	1.0*	10	3	u	8.4*	14	1	6.2*
SMILES	ssDAF12 agonist	hgDAF-12 ag	DAX1 StAR inh	esBAF inh	hcDAF12 agonist	Wnt act	LXR ag	hcDAF12 ag
CO[C@H]1CN(C)C(=O)c2ccc(NC(=O)Nc3cc(F)ccc3F)cc2OC[C@H](C)N(C(=O)c2cnccn2)C[C@H]1C	x	x	x	2	x	x	x	x
Cc1ccc(OCc2ccc(C(=O)Nc3nccs3)o2)cc1	-1	4	0	21	0	x	x	x
Cc1ccc(C(=O)Nc2ncc(Cc3ccccc3)s2)o1	0	7	3.8*	4	12*	51*	2	8.4*
O=C1CNC(=S)N1c1nc2ccccc2s1	0	5	1	x	6.8*	18	0	8.0*
C[C@@H]1CN([C@@H](C)CO)C(=O)c2cc(Br)cnc2O[C@H]1CN(C)Cc1ccccn1	x	x	x	-2	x	x	x	x
CC(C)c1ccc2oc(-c3ccc(N)cc3)nc2c1	1	8	2	-55	12*	x	2	15*
NNc1nc(-c2ccccc2)nc2sc3c(c12)CCCC3	1	3	2	-22	7.8*	x	2	19*
Fc1ccccc1N=C1NN=C(c2ccccc2)CS1	1.0*	12*	4	53*	12*	-1	2	8.5*
COc1cccc(C(=O)O/N=C(\N)c2ccncc2)c1OC	-1	4	1	x	1	x	x	x
CC(=O)Nc1sc2c(c1-c1nc3ccccc3s1)CN(C(C)C)CC2	2.5*	11*	-1	-82	14*	58*	2	17*
N#Cc1ccccc1OCC(=O)NC1CCCCC1	0	7	2	x	6	-1	x	x
Cc1c(N=C2C=C(Br)C(=O)C(Br)=C2)c(=O)n(-c2ccccc2)n1C	-2	-4	0	x	-1	11	x	x
COc1cccc(C(=O)O/N=C(\N)c2ccccn2)c1OC	0	10	3	-37	6.6*	26	1	6.4*
CN1CCN(C(=O)C[C@@H]2CC[C@@H]3[C@H](COC[C@@H](O)CN3C(=O)c3ccccc3F)O2)CC1	x	x	x	-4	x	x	x	x

High-throughput results deposited in PubChem by several laboratories.
